# Luc counter: Kinase-Glo luciferase inhibition (counter-screen). Q27757. Kinase-Glo luciferase, ATP luminescence, 8 min. Potency, µM (titrated, usually from 38.3 µM), without a hit: at the top dose activity change, negative = inhibition, usual class: inhibitors. hit rate 0.28% among 200,000; active = well fitted inhibition curve with a large enough effect; inconclusive = small, poorly fitted or top-dose-only effect; note: potency is the fitted concentration of half-maximal effect; nearly all actives have a fitted effect of over 60% in size
#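 Recombinant Kinase-Glo luciferase, 10 uM ATP (linear range), luciferin; imidazole pH 7.2 / KCl / MgCl2 / Tween / BSA buffer; 8 min RT; luminescence.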
# PNC assembly inh: inhibitors of perinucleolar compartment assembly; PC3M PTB-GFP, PNC prevalence imaging, 16 h; hits give low values; activity change (PNC), negative = inhibition, % at 10 µM; hit rate 3.1% among 140,000;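 active = readout at or below -70, meaning at least 70% loss of cells showing the perinucleolar compartment, a nuclear body marking cancer cells; inconclusive = readout between -30 and a set limit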;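 note: plate controls were DMSO wells for no effect and camptothecin positive control wells for full effect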
#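 Read-out is percentage of cells bearing a perinucleolar compartment, from automated 20x imaging of fixed, Hoechst-stained PC3M PTB-GFP cells. Cells were seeded 4 h, then exposed 16 h to compound (23 nl of library stock) in duplicate plates.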
# HPGD inh: HPGD (human) dehydrogenase inhibition; purified HPGD, NADH fluorescence kinetic, PGE2 substrate; Potency, µM, for inactives: at the highest dose activity change, negative = inhibition, most hits filed as inhibitors; hit rate 4.3% among 150,000; note: potency is the fitted concentration of half-maximal effect
# Target sequence (P15428 whole entry, looked up): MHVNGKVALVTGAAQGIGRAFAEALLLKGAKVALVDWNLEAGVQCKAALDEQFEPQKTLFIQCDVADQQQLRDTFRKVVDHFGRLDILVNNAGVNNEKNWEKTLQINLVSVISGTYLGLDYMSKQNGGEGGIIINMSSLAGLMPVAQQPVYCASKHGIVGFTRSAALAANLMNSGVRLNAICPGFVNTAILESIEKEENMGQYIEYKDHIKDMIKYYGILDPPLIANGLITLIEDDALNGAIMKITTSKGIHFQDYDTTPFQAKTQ
#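 NADH formation kinetics: reaction with 30 uM PGE2 and 1 mM NAD+ (final), 20 nM enzyme, Tris-HCl pH 8 with Tween 20, after 15 min compound preincubation at room temperature. Fluorescence change, last versus first of five reads.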
# ALDH1A1 inh: inhibitors of human aldehyde dehydrogenase 1A1; Purified ALDH1A1, NADH fluorescence, propionaldehyde substrate; Potency, µM (titrated, usually from 75.3 µM), inactives show top-dose activity, negative = inhibition, most hits filed as inhibitors; hit rate 7.3% among 220,000; AID 1030;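 note: potency is the fitted concentration of half-maximal effect; plate controls were no enzyme wells and a reference inhibitor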
# Lamin A splicing: changes lamin A minigene splicing in HeLa cells; HeLa LMNA splicing GFP/RFP minigene ratio, 48 h; Potency, µM (titrated, usually from 46.1 µM), inactives show at the highest dose ratio change, negative = inhibition, actives largely listed as inhibitors; hit rate 0.01% among 200,000; AID 1487; active = well fitted inhibition curve with a large enough effect in the signal ratio, with a control signal flat, not every such curve was filed as active; inconclusive = small, poorly fitted or top-dose-only effect, or effect the other way, or a change in a side signal; the % refers to the signal ratio; note: potency is the fitted concentration of half-maximal effect
#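 S3 HeLa stable clones carrying a lamin A-EGFP splicing minigene plus DsRed2 were seeded at 600 cells/well in Opti-MEM with 2% FBS, pin-dosed and incubated 48 h at 37°C. Acumen cytometry (488 nm) gave the GFP/RFP total-intensity ratio.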
# Active calls of the source: *; ? = inconclusive; · = no result shown; ! = a repeat was not active; [ ] = dose if it differs, or a comment. Rows were chosen to be rich in hits. Some 10% of all compounds tested hit in one or more screens of this group. Unless noted, calls come from the whole dose curve; as a rule, active = well fitted inhibition curve with a large enough effect (not every such curve was filed as active); inconclusive = small, poorly fitted or top-dose-only effect, or another doubt; inactive = no such curve, though single readings can be large or run the other way. Unless noted, % is set by controls: 0 for no effect and ±100 for the full control effect.
SMILES,Luc counter,PNC assembly inh,HPGD inh,ALDH1A1 inh,Lamin A splicing
CCCCNC(=O)c1cnn2c(C)c(Cc3c(F)cccc3Cl)c(C)nc12,·,·,·,·,26.2%[46 µM]
CCOC(=O)CSc1nc2cc3c(cc2c(=O)n1Cc1ccc(C(=O)NCCc2ccc(OC)c(OC)c2)cc1)OCO3,·,·,·,·,2.4%[46 µM]
CC(C)CC(c1nnnn1C1CCCC1)N1CCC(C(N)=O)CC1 (centres undefined),-0.2%,·,·,22.4µM*,·
Nc1nc(SCC(=O)c2ccc(F)cc2)n[nH]1,1.9%,·,·,-12.6%,-10.7%[46 µM]
C/C(CCC(=O)OC[C@@H]1O[C@H](C#Cc2ccccc2)C=C[C@@H]1Oc1ccc(C)cc1)=N/OC[C@@H](O)COCc1ccco1,·,·,·,-0.4%[13.5 µM],·
O=C(Nc1ccc2c(c1)CCC2)C1CCCO1 (centres undefined),-3.3%,10.1,17.8µM*,14.4%,-6.9%
Cc1ccc(O)c(C2=NCCNC(C(F)(F)C(F)F)=C2)c1,-6.5%,12.5,-3.9%,-2.5%,8.1%
COc1ccccc1OCC(=O)N1CCN(c2ccccc2OC)CC1,-1.6%,?,-14.1%,3.9%,0.1%
COc1ccc(CC(=O)Nc2ncc([N+](=O)[O-])s2)cc1OC,-1.3%,·,·,20µM*,?
O=C(O)c1ccccc1NS(=O)(=O)c1ccccc1F,-3.2%,·,-11.9%,1.8%,·
COc1ccccc1NC(=O)C1C2C=CC(O2)C1C(=O)O (centres undefined),-3.1%,-10.8,-11.1%,?,8.4%
O=C(NC(Cc1c[nH]c2ccccc12)C(=O)O)c1cccs1 (centres undefined),-1.5%,·,·,-1.9%,?
COCC(=O)N1CCC[C@@]2(CCN(Cc3nccs3)C2)C1,-0.4%,·,-10.4%,5.3%,·
C=C(CC1([C@@H](NP(=O)(c2ccccc2)c2ccccc2)[C@H]2C[C@@H]2CCN(C(=O)OCC)S(=O)(=O)c2ccc(C)cc2)CC1)c1ccccc1,-1.5%,·,-11.1%,-7.5%,·
C=CCn1c(SCC(=O)c2ccc(Cl)cc2)nnc1-c1ccc2c(c1)OCO2,-2.3%,37.4,8.91µM*,?,?
CN(C)CCCCSC(=N)N,0.8%,·,2.1%,25.1µM*!,?
CCN(C(=O)Cn1c(=O)n(CC2CCC(C(=O)NC)CC2)c(=O)c2sccc21)c1ccccc1 (centres undefined),·,·,·,·,7.2%[46 µM]
CCCNS(=O)(=O)c1ccc(CCC(=O)Nc2ccc3c(c2)OCCO3)cc1,-2.1%,-5.9,-13.3%,10µM*,?
O=c1[nH]c(CN2CCOCC2)nc2ccccc12,0.8%,·,·,6.1%,-12.5%[46 µM]
Cc1ccc2nc(SCc3nnc(-c4cccs4)o3)[nH]c2c1,-0.8%,?,31.6µM*,22.4µM*,-2.3%
O=C1CCCC=C1[C@@H](O)CCOC(c1ccccc1)(c1ccccc1)c1ccccc1,-1.3%,·,-10.2%,6.9%,·
S=C1NC2=C(CCC/C2=C\c2ccc(Cl)cc2)C(c2ccc(Cl)cc2)N1 (centres undefined),·,·,·,12.6µM*,·
Cc1cc(C(=O)CN2C(=O)C(=O)N(CC(C)C)C2=O)c(C)n1-c1ccccc1F,-2.4%,·,·,?,·
CC(Sc1nc(-c2ccccc2)cc(C(F)(F)F)n1)C(=O)N1CCCCC1 (centres undefined),-2.0%,64.2,7.08µM*,-9.6%,6.0%
CC(C)(C)c1cc(C(=O)Nc2ccccc2)ccn1,-1.8%,-121.7*,-3.3%,3.5%,?
SMILES,Luc counter,PNC assembly inh,HPGD inh,ALDH1A1 inh,Lamin A splicing
COC(=O)[C@H](COC(C)(C)C)NC(=O)O[C@H]1C(=O)c2ccc(OC)cc2O[C@@H]1c1ccc2c(c1)OCO2,-0.9%,·,-9.6%,6.0%,·
CCN(CC)S(=O)(=O)c1ccc(O)c(NS(=O)(=O)c2ccccc2F)c1,2.5%,2.4,25.1µM*,12.6µM*,?
COC(=O)CCC(=O)OC1(C)C(=O)C2=CN(c3ccccc3)C(c3ccc(OC)cc3)=CC2=C(Br)C1=O (centres undefined),-5.6%[7.66 µM],·,-11.6%,3.55µM*,8.1%[9.22 µM]
COc1ccc(-c2noc(CSc3nnc(Cc4ccccc4)n3-c3cccc(C)c3)n2)cc1OC,0.9%,?,-13.7%,12.6µM*,-3.6%
O=C(NCCc1ccccc1)C(=O)NCC(c1ccc2c(c1)OCO2)N1CCOCC1 (centres undefined),·,·,·,·,10.6%[46 µM]
O=C1CC(N2CCOCC2)C(=O)N1c1ccccc1Cl (centres undefined),-2.5%,-94.0*,-8.7%,?,-10.3%
O=[N+]([O-])c1cccc2ccc(/C=C/c3ccc(F)cc3)nc12,-3.6%,-113.7*,-9.0%,?,-11.4%
